In all, about 2,300 compounds went through this assay and about 330 (14%) showed activity. These entries were drawn from the full list. A number with no mark means an inactive call.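 Rule for the calls: active = median modified Z-score above 1.96; inactive = 1.96 or below.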
Test system: HepG2 Srxn1-GFP reporter cells (+30 nM CDDO-Me)
Test: Srxn1-GFP intensity median modified Z-score relative to plate median; higher = stronger NRF2 / oxidative stress reporter activation, active = hit call of the paper
Conditions: 10 µM; exposure time: 24h
How it was run: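 Per-cell cytoplasmic GFP was measured on confocal images of formaldehyde-fixed, Hoechst-stained HepG2 Srxn1-GFP BAC reporter cells, excluding images with fewer than 100 cells. Before this, the cells (20,000 per well, 96-well plates) were co-exposed for 24 h to compound at 10 μM and an NRF2 activator at 30 nM with ≤0.1% DMSO, in three replicate plates. Each value is the median over replicates of the per-plate modified Z-score of GFP intensity. That score was scaled with 1.4826 × median absolute deviation.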

Compound	Srxn1-GFP intensity median modified Z-score
C#C[C@]1(O)CCC2C3CCc4cc(O)ccc4C3CC[C@@]21C (stereo partly drawn) [euspeclibcmpd121]	0.17
Clc1ccc(Cn2c(CN3CCCC3)nc3ccccc32)cc1 [euspeclibcmpd1234]	-0.0615
CC(C)c1ccc2c(c1)CCC1C(C)(C(N)=O)CCCC21C (stereo not drawn) [euspeclibcmpd1367]	15.1 (active)
NC(C(=O)NC1C(=O)N2C(C(=O)O)=C(Cl)CSC12)c1ccccc1 (stereo not drawn) [euspeclibcmpd343]	-0.608
O=C(O)C1CC(=O)C(O)C(O)C1 (stereo not drawn) [euspeclibcmpd2407]	-0.321
C=C(C)[C@@H]1CC[C@]2(C(=O)O)CC[C@]3(C)[C@H](CCC4[C@@]5(C)CC[C@H](O)C(C)(C)C5CC[C@]43C)[C@@H]12 (stereo partly drawn) [euspeclibcmpd1473]	-0.366
CNC(=O)CN1CCC(NC(=O)NCc2ccc(C)n2C)CC1	0.3
CCOC(=O)NN=c1[nH]ncc2ccccc12 [euspeclibcmpd1066]	0.23
N=c1[nH]c(=O)c2c([nH]1)=NCC(CNc1ccc(C(=O)N[C@H](CCC(=O)O)C(=O)O)cc1)N=2 (stereo partly drawn) [euspeclibcmpd1474]	0.016
Nc1ccc(S(N)(=O)=O)cc1 [euspeclibcmpd1042]	-0.418
O=C(OC[C@H]1O[C@H](OC(=O)c2cc(O)c(O)c(OC(=O)c3cc(O)c(O)c(O)c3)c2)[C@H](OC(=O)c2cc(O)c(O)c(OC(=O)c3cc(O)c(O)c(O)c3)c2)[C@@H](OC(=O)c2cc(O)c(O)c(OC(=O)c3cc(O)c(O)c(O)c3)c2)[C@@H]1OC(=O)c1cc(O)c(O)c(OC(=O)c2cc(O)c(O)c(O)c2)c1)c1cc(O)c(O)c(OC(=O)c2cc(O)c(O)c(O)c2)c1 [euspeclibcmpd649]	8.09 (active)
Cc1cc(C)cc(-c2nnc(SCc3csc(Nc4ccccc4)n3)o2)c1	0.289
CC1=C(CC(=O)O)c2cc(F)ccc2C1=Cc1ccc([S+](C)[O-])cc1 (stereo not drawn) [euspeclibcmpd284]	-0.29
COc1cc2c(cc1OC)C1(O)C(=O)c3ccc(O)c(C(=O)O)c3OC1CO2 (stereo not drawn) [euspeclibcmpd1511]	-0.131
O=C(C=Cc1ccc(O)c(O)c1)OCCc1ccccc1 [euspeclibcmpd1775]	3.45 (active)
C[C@H](Cn1cnc2c(=N)nc[nH]c21)OCP(=O)(O)O [euspeclibcmpd1075]	-0.0246
CCOC(=O)CCC(=O)O[C@H]1[C@H](O[C@@H]2[C@@H](C)[C@H](O[C@H]3C[C@@](C)(OC)[C@@H](O)[C@H](C)O3)C(C)C(=O)O[C@H](CC)[C@@](C)(O)[C@H](O)C(C)C(=O)C(C)C[C@@]2(C)O)O[C@H](C)C[C@@H]1N(C)C (stereo partly drawn) [euspeclibcmpd114]	0.427
CCC(C)n1ncn(-c2ccc(N3CCN(c4ccc(OC[C@H]5CO[C@](Cn6cncn6)(c6ccc(Cl)cc6Cl)O5)cc4)CC3)cc2)c1=O (stereo partly drawn) [euspeclibcmpd951]	2.71 (active)
O=C(O)C=C(CC(=O)O)C(=O)O [euspeclibcmpd1609]	-0.206
CCOC(=O)OC(C)OC(=O)C1N2C(=O)C(NC(=O)C(N)c3ccccc3)C2SC1(C)C (stereo not drawn) [euspeclibcmpd983]	0.627
S=C=Nc1ccc(N=C=S)cc1 [euspeclibcmpd1177]	20.6 (active)
CC(=O)OC=C1CSC2C(NC(=O)CSc3ccncc3)C(=O)N2C1C(=O)O (stereo not drawn) [euspeclibcmpd2110]	0.0966
CC(CN(C)C)CN1c2ccccc2CCc2ccccc21 (stereo not drawn) [euspeclibcmpd531]	0.095
CC(=O)O[C@@H]1CC2C(C)(C)C(=O)CC[C@]2(C)C2CC[C@@]3(C)[C@H](c4ccoc4)OC(=O)C4OC43[C@@]21C (stereo partly drawn) [euspeclibcmpd1587]	32.1 (active)
O=C(O)c1ccccc1Nc1cccc(C(F)(F)F)c1 [euspeclibcmpd370]	2.94 (active)

Compound	Srxn1-GFP intensity median modified Z-score
COc1c(O)cc2oc3cc(O)c(CC=C(C)C)c(O)c3c(=O)c2c1C=CC(C)C [euspeclibcmpd1547]	34.4 (active)
O=c1oc2cc(O)ccc2s1 [euspeclibcmpd1146]	5.96 (active)
N#Cc1ccc2[nH]cc(CCCCN3CCN(c4ccc5oc(C(N)=O)cc5c4)CC3)c2c1 [euspeclibcmpd2178]	0.321
CC(c1ncncc1F)[C@](O)(Cn1cncn1)c1ccc(F)cc1F (stereo partly drawn) [euspeclibcmpd477]	-0.000648
CC(=O)OC1CCC2(C)C3CC(=O)C4(C)C(CC5OC6(CCC(C)CO6)[C@@H](C)C54)C3CC[C@H]2C1 (stereo partly drawn) [euspeclibcmpd1545]	-0.224
CC(=O)OCC[C@H](C)CCC=C(C)C [euspeclibcmpd1610]	1.13
COc1cc(NS(C)(=O)=O)ccc1N=c1c2ccccc2[nH]c2ccccc12 [euspeclibcmpd557]	-1.65
COC(=O)N=c1[nH]c2ccc(Sc3ccccc3)cc2[nH]1 [euspeclibcmpd371]	2.82 (active)
O=c1cc(-c2ccc(O)cc2)oc2ccc(O)cc12 [euspeclibcmpd1816]	1.7
O=c1[nH]cnc2c1ncn2C1O[C@H](CO)[C@@H](O)[C@H]1O (stereo partly drawn) [euspeclibcmpd1256]	-0.544
NC(=O)N/N=C/c1ccc([N+](=O)[O-])o1 [euspeclibcmpd210]	10.3 (active)
CC(CS)C(=O)N1CCCC1C(=O)O (stereo not drawn) [euspeclibcmpd337]	-0.273
O=C(O)C1O[C@@H](Oc2cc3oc(-c4ccccc4)cc(=O)c3c(O)c2O)[C@H](O)[C@@H](O)[C@@H]1O (stereo partly drawn) [euspeclibcmpd2123]	-0.648
CC(C)CCCC(C)[C@H]1CCC2C3CC=C4C[C@@H](OC(=O)c5ccccc5)CC[C@]4(C)C3CC[C@@]21C (stereo partly drawn) [euspeclibcmpd2185]	-0.487
CC(=O)OCC[N+](C)(C)C [euspeclibcmpd13]	-0.276
N=c1[nH]c(C(CCC(=O)O)C(=O)N=C2C(=O)N3C(C(=O)O)=CCS[C@H]23)cs1 (stereo partly drawn) [euspeclibcmpd717]	-0.318
CCS(=O)(=O)N1CCCC(C(=O)NCCCN(C)OC)C1 (stereo not drawn)	0.974
C/C(=C(/CCOP(=O)(O)O)SC(=O)c1ccccc1)N(C=O)Cc1c[nH]c(C)nc1=N [euspeclibcmpd1052]	1.09
COc1cc(=NS(=O)(=O)c2ccc(N)cc2)[nH]cn1 [euspeclibcmpd400]	-0.55
CCn1c2cc(=N)ccc-2c2ccc(N)cc2c1-c1ccccc1 [euspeclibcmpd1148]	4.33 (active)
CC1=C(/C=C/C(C)=C/C=C/C(C)=C/C=C/C=C(C)/C=C/C=C(C)/C=C/C2=C(C)CCCC2(C)C)C(C)(C)CCC1 [euspeclibcmpd256]	1.65
CN1CCC[C@@H]1Cc1c[nH]c2ccc(CCS(=O)(=O)c3ccccc3)cc12 [euspeclibcmpd938]	-0.193
COc1cc(O)c2c(=O)c(OC)c(-c3ccc(OC)c(OC)c3)oc2c1 [euspeclibcmpd1656]	-0.275
Cc1cnn(CCC(=O)NC2CCCN(c3ccc(C)nn3)C2)c1 (stereo not drawn)	1.37
CC(C)CCCC(C)[C@H]1CCC2C3CC=C4CC(=O)CC[C@]4(C)C3CC[C@@]21C (stereo partly drawn) [euspeclibcmpd1330]	-0.35

Compound	Srxn1-GFP intensity median modified Z-score
CC1(C)SC2C(NC(=O)C(N)c3ccc(O)cc3)C(=O)N2[C@H]1C(=O)O (stereo partly drawn) [euspeclibcmpd23]	-0.305
CC(=O)C(O)Nc1c(I)c(C(=O)NC(CO)CO)c(I)c(C(=O)NC(CO)CO)c1I (stereo not drawn) [euspeclibcmpd459]	-0.445
CN1CCN(C(=O)Oc2c3nccnc3c(O)n2-c2ccc(Cl)cn2)CC1 [euspeclibcmpd2130]	-0.245
C=C(NC(=O)C(C)=NC(=O)c1csc(C2=NC3c4csc(n4)C4NC(=O)c5csc(n5)C(C(C)(O)C(C)O)NC(=O)C5CSC(=N5)C(=CC)NC(=O)C(C(C)O)NC(=O)c5csc(n5)C3(CC2)NC(=O)C(C)NC(=O)/C(C)=N/C(=O)C(C)NC(=O)C(C(C)CC)NC2C=Cc3c(C(C)O)cc(nc3C2O)C(=O)OC4C)n1)C(N)=O (stereo not drawn) [euspeclibcmpd703]	19.1 (active)
c1ccc(C(c2ccccc2)(c2ccccc2)n2ccnc2)cc1	1.95
O=c1cc(-c2ccccc2)oc2cc(O)ccc12 [euspeclibcmpd1489]	-0.269
CC(=O)OC1CCC2(C)C(=CC=C3C2CCC2(C)C3CCC2C(C)/C=C/C(C)C(C)C)C1(C)C (stereo not drawn) [euspeclibcmpd1343]	1.93
CC1(C)SC2C(NC(=O)C(N)c3ccccc3)C(=O)N2C1C(=O)O (stereo not drawn) [euspeclibcmpd2081]	-0.172
COc1cc(O)c(C(=O)C=Cc2ccc(O)c(OC)c2)c(OC)c1 [euspeclibcmpd2193]	-0.497
CCC(C)C1NC(=O)C(CCNCS(=O)(=O)O)NC(=O)C(NC(=O)C(CCNCS(=O)(=O)O)NC(=O)C(NC(=O)C(CCNCS(=O)(=O)O)NC(=O)CCCCC(C)C)C(C)O)CCNC(=O)C(C(C)O)NC(=O)C(CCNCS(=O)(=O)O)NC(=O)C(CCNCS(=O)(=O)O)NC(=O)C(C(C)CC)NC1=O (stereo not drawn) [euspeclibcmpd2131]	0.0847
N=c1[nH]cnc2[nH]cnc12 [euspeclibcmpd349]	-0.183
N#Cc1ccc(C(c2ccc(C#N)cc2)n2cncn2)cc1 [euspeclibcmpd693]	-0.19
CC(=O)O[C@H]1CC2CCC3C(CC[C@@]4(C)C3C[C@H]([N+]3(C)CCCCC3)[C@@H]4OC(C)=O)[C@@]2(C)C[C@@H]1N1CCCCC1 (stereo partly drawn) [euspeclibcmpd853]	-0.182
CC(O)Cn1cnc2c1c(=O)n(C)c(=O)n2C (stereo not drawn) [euspeclibcmpd1230]	0.0469
C[C@@H]1CC2C3CC(F)=C4CC(=O)C=C[C@]4(C)[C@@]3(F)[C@@H](O)C[C@]2(C)[C@@]1(O)C(=O)COC(=O)C(C)(C)C (stereo partly drawn) [euspeclibcmpd128]	-0.646
CN1CCN(C(c2ccccc2)c2ccccc2)CC1 [euspeclibcmpd77]	0.846
CCC(C)C(=O)O[C@H]1C[C@H](O)C=C2C=C[C@H](C)[C@H](CC[C@@H](O)C[C@@H](O)CC(=O)O)C21 (stereo partly drawn) [euspeclibcmpd2392]	-0.0232
C[C@@H]1CC2C3CC(F)=C4CC(=O)C=C[C@]4(C)[C@@]3(F)[C@@H](O)C[C@]2(C)[C@@]1(O)C(=O)CO (stereo partly drawn) [euspeclibcmpd415]	-0.177
COc1ccc([C@@H]2CC(=O)c3c(O)cc(O[C@@H]4O[C@H](CO[C@H]5O[C@@H](C)[C@H](O)[C@@H](O)[C@H]5O)[C@@H](O)[C@H](O)[C@H]4O)cc3O2)cc1O [euspeclibcmpd1499]	-0.332
CC(=O)O/C1=C2\C(C)[C@@H](OC(=O)C(O)[C@@H](NC(=O)c3ccccc3)c3ccccc3)C[C@@](O)([C@@H](OC(=O)c3ccccc3)C3[C@](C)(C1=O)[C@@H](O)C[C@H]1OC[C@@]31OC(C)=O)C2(C)C (stereo partly drawn) [euspeclibcmpd631]	0.274
CNC(Cc1ccccc1)C(=O)O (stereo not drawn)	1.21
Cc1cc(O)c2c(O)c3c(O)cccc3cc2c1 [euspeclibcmpd2068]	2.58 (active)
C=C1C(=O)O[C@@H]2C[C@@]3(C)CCC[C@H](C)C3=C[C@H]12 [euspeclibcmpd1482]	10.2 (active)

Source: the supplement of paper PMC10498489
